Our source for the growth values is PubChem BioAssay (NCI).

Compounds without any hit were thinned out: in the full panel of roughly 83,000, 20% have a hit.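 Percent growth is the endpoint: 0 to 100 indicates growth inhibition (40 means 60% inhibition), 0 means no net growth, and negative values indicate cell death.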 A number with no mark means an inactive call. Active and inactive are the calls of the source. The calls were made as follows: active = growth percent below 10; inactive = the rest.

Some test systems named below: SK-MEL-2 melanoma; EKVX NSCLC; SN12C renal; UO-31 renal; TK-10 renal; ACHN renal; CAKI-1 renal; A498 renal; CCRF-CEM leukemia; MOLT-4 leukemia; SR leukemia; RPMI-8226 leukemia; OVCAR-8 ovarian; OVCAR-5 ovarian; OVCAR-4 ovarian; SK-OV-3 ovarian; IGROV1 ovarian; OVCAR-3 ovarian; HS 578T breast; NCI/ADR-RES ovarian.
Common to all, as to experiment: NCI-60 one-dose screen, 48 h (100 = growth as untreated, 0 = no growth, -100 = all killed)
Holding throughout (conditions): 10 µM unless noted

As to `O=C(C1CCCCC1)[C@@H]1[C@]2(C(=O)NC3CCCCC32)[C@@H]2CCCN2[C@@]12C(=O)NC1CCC(Cl)CC12` (stereo not given in full), the growth is -79.2% [100 µM] (active) in the test on SK-MEL-2 melanoma; -89.5% [100 µM] (active) in the test on EKVX NSCLC; -80% [100 µM] (active) in the test with SN12C renal; -73% [100 µM] (active) with UO-31 renal; -81.1% [100 µM] (active) in the test on TK-10 renal; -97.8% [100 µM] (active) in the test on ACHN renal. Further, the growth with CAKI-1 renal was -82.7% [100 µM] (active); with A498 renal it was -94.8% [100 µM] (active); in the test with CCRF-CEM leukemia, -49% [100 µM] (active); in the test on MOLT-4 leukemia it was -57.3% [100 µM] (active); in the test on SR leukemia, -68.6% [100 µM] (active); in the test on RPMI-8226 leukemia it was -33.6% [100 µM] (active). The growth was -64.3% [100 µM] (active) with OVCAR-8 ovarian; -89.5% [100 µM] (active) in the test on OVCAR-5 ovarian; -79.6% [100 µM] (active) in the test on OVCAR-4 ovarian; -94.1% [100 µM] (active) in the test with SK-OV-3 ovarian; -70.3% [100 µM] (active) in the test on IGROV1 ovarian; -91.9% [100 µM] (active) with OVCAR-3 ovarian. Moreover, the results for the growth with HS 578T breast and with NCI/ADR-RES ovarian were -43.6% [100 µM] (active) and -68.2% [100 µM] (active), respectively.

Turning to `C[C@@H]1O[C@@H](O[C@@H]2C[C@H](c3ccc4c(c3O)C(=O)C3=C(C4=O)[C@@]4(O)C(=O)C[C@](C)(O)C[C@@]4(O)C=C3)O[C@H](C)[C@H]2O)CC[C@@H]1O[C@H]1C[C@@H](O)[C@H](O)[C@@H](C)O1`, the growth in the test with SK-MEL-2 melanoma is 110%; with EKVX NSCLC it was 98%; with SN12C renal, 98.4%; in the test with UO-31 renal, 82.8%; with TK-10 renal, 97.4%; with ACHN renal it was 90.8%. Also, the growth was 93.3% with CAKI-1 renal; 108% with A498 renal; 90.5% in the test on CCRF-CEM leukemia; 86.6% with MOLT-4 leukemia; 89.6% in the test on SR leukemia; 95.3% in the test with RPMI-8226 leukemia. Further, the growth with OVCAR-8 ovarian is 98.2%; with OVCAR-5 ovarian, 110%; with OVCAR-4 ovarian, 87.1%; in the test with SK-OV-3 ovarian, 111%; with IGROV1 ovarian, 96.4%; in the test on OVCAR-3 ovarian, 98.1%. In addition, the growth is 105% in the test with HS 578T breast and 97% in the test with NCI/ADR-RES ovarian.

On to `CNC(=O)c1cc(Oc2ccc3c(c2)sc2nc(-c4ccc(OC)cc4)cn23)ccn1`, for which the growth in the test on SK-MEL-2 melanoma is 44.2%; with EKVX NSCLC, 52.7%; in the test with SN12C renal, 69.7%; in the test on UO-31 renal it was 52.2%; in the test with TK-10 renal, 21.1%; with ACHN renal, 83.8%. Besides, the growth in the test with CAKI-1 renal was 85.5%; in the test on A498 renal, 16.9%; in the test with CCRF-CEM leukemia, 66.9%; with MOLT-4 leukemia, 76.6%; with SR leukemia it was 38%; with RPMI-8226 leukemia, 20.2%. Moreover, the growth was 52.4% in the test with OVCAR-8 ovarian; 36% in the test on OVCAR-5 ovarian; 65.8% in the test with OVCAR-4 ovarian; 16.8% in the test with SK-OV-3 ovarian; 83.3% in the test on IGROV1 ovarian; 4.08% (active) in the test on OVCAR-3 ovarian. In addition, the growth in the test on HS 578T breast is 76.8%; with NCI/ADR-RES ovarian, 71.3%.

In the case of `CN1CCN(c2ccc(NC(=O)c3cncnc3Nc3ccc(OCc4cccc(F)c4)c(Cl)c3)cc2)CC1`, the growth with SK-MEL-2 melanoma is 120%; in the test on EKVX NSCLC it was 98.6%; in the test with SN12C renal, 63.9%; with UO-31 renal, 25%; in the test with TK-10 renal it was 103%; with ACHN renal it was 89.3%. For the same compound, the growth is 81.5% in the test on CAKI-1 renal; 70.8% with A498 renal; 16.2% with CCRF-CEM leukemia; 6.75% (active) in the test on MOLT-4 leukemia; 14.9% in the test with SR leukemia; 70.2% in the test with RPMI-8226 leukemia. Besides, the growth with OVCAR-8 ovarian was 76.7%; with OVCAR-5 ovarian it was 76.3%; in the test with OVCAR-4 ovarian, 72.1%; in the test with SK-OV-3 ovarian, 103%; in the test with IGROV1 ovarian, 91.6%; with OVCAR-3 ovarian it was 81.7%. In addition, the growth was 75% with HS 578T breast and 75.2% in the test with NCI/ADR-RES ovarian.

As to `CC(C)N1C(=O)/C(=c2\sc3n(c2=O)C2C(NN=3)N(C)C(=O)N2C)c2ccccc21` (stereo not given), the growth with SK-MEL-2 melanoma is 73.5%; in the test on EKVX NSCLC it was 88.8%; with SN12C renal, 81.7%; with UO-31 renal, 52.7%; in the test on TK-10 renal, 94.5%; in the test on ACHN renal, 59.2%. For the same compound, the growth in the test with CAKI-1 renal was 28.6%; in the test on A498 renal, 23.8%; in the test with CCRF-CEM leukemia, 69.8%; in the test with MOLT-4 leukemia, 71.5%; in the test on SR leukemia, 23.3%; in the test with RPMI-8226 leukemia, 94.5%. In addition, the growth with OVCAR-8 ovarian was 79.6%; in the test with OVCAR-5 ovarian it was 84.6%; in the test with OVCAR-4 ovarian it was 85%; in the test with SK-OV-3 ovarian, 76.3%; in the test on IGROV1 ovarian, 53.2%; in the test with OVCAR-3 ovarian it was 20.7%. Moreover, the figures for the growth with HS 578T breast and in the test with NCI/ADR-RES ovarian were 41.7% and 51.5%, respectively.

Turning to `Oc1c(CN2CCOCC2)cc(COCc2ccccc2)c2cccnc12`, the growth was 36.9% in the test on SK-MEL-2 melanoma; 92.5% in the test on EKVX NSCLC; 39.9% with SN12C renal; 6.45% (active) in the test with UO-31 renal; 31.1% in the test with TK-10 renal; 12.6% with ACHN renal. Moreover, the growth was 13.5% in the test with CAKI-1 renal; 49.7% in the test with A498 renal; 11.7% in the test on CCRF-CEM leukemia; 15.3% in the test with MOLT-4 leukemia; 13.4% with SR leukemia; 29.1% in the test with RPMI-8226 leukemia. Moreover, the growth is 14.5% in the test with OVCAR-8 ovarian; 37.8% in the test with OVCAR-5 ovarian; 24.5% with OVCAR-4 ovarian; 9.56% (active) in the test on SK-OV-3 ovarian; 16.2% in the test with IGROV1 ovarian; 19.7% in the test with OVCAR-3 ovarian. Further, the growth in the test with HS 578T breast was 68.4%; in the test with NCI/ADR-RES ovarian, 7.42% (active).

Turning to `Fc1ccc2[nH]cc(-c3nc(-c4c[nH]c5ccncc45)cs3)c2c1`, the growth is -49.9% (active) in the test with SK-MEL-2 melanoma; -45.7% (active) in the test with EKVX NSCLC; -49.8% (active) with SN12C renal; -69.9% (active) in the test with UO-31 renal; -37.4% (active) in the test on TK-10 renal; -78.2% (active) in the test with ACHN renal. Besides, the growth was -17.4% (active) in the test on CAKI-1 renal; 62.1% in the test on A498 renal; -19.2% (active) in the test on CCRF-CEM leukemia; -32.6% (active) with MOLT-4 leukemia; -6.91% (active) in the test with SR leukemia; -24.2% (active) in the test with RPMI-8226 leukemia. In addition, the growth in the test on OVCAR-8 ovarian was -41.5% (active); in the test with OVCAR-5 ovarian, 24.3%; in the test on OVCAR-4 ovarian, -0.149% (active); with SK-OV-3 ovarian it was 63.1%; in the test with IGROV1 ovarian it was -43.2% (active); in the test on OVCAR-3 ovarian, -74.3% (active). Also, the growth in the test on HS 578T breast is -38.3% (active); with NCI/ADR-RES ovarian, 16.9%.

In the case of `CS(=O)(=O)c1ccc(NC(=O)c2ccccc2)nc1`, the growth is 109% with SK-MEL-2 melanoma; 109% with EKVX NSCLC; 99.1% in the test on SN12C renal; 99.9% in the test with UO-31 renal; 93.5% with TK-10 renal; 111% in the test with ACHN renal. Also, the growth with CAKI-1 renal was 106%; in the test on A498 renal, 92.3%; in the test with CCRF-CEM leukemia it was 74.7%; in the test with MOLT-4 leukemia, 71.3%; in the test on SR leukemia, 76.8%; in the test with RPMI-8226 leukemia, 100%. The growth in the test with OVCAR-8 ovarian is 107%; with OVCAR-5 ovarian it was 108%; in the test on OVCAR-4 ovarian, 115%; with SK-OV-3 ovarian, 94.1%; with IGROV1 ovarian, 111%; with OVCAR-3 ovarian it was 110%. The growth in the test with HS 578T breast is 98.1%; with NCI/ADR-RES ovarian, 110%.
